This is an account of results in PubChem BioAssay (NCI).

Several values for one entry are separate records, joined by “and”; a condition that tells them apart may be missing. Equal values may be shown once. Compounds without any hit were thinned out: in the full panel of roughly 83,000, 20% have a hit.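 Single-concentration screen, 48 h exposure, 96-well plates. Endpoint: percent growth. Below 10 = active.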 A number with no mark means an inactive call. Activity calls are given as the source filed them.

For this assay, the system named is A498 renal. Put plainly: NCI-60 one-dose screen, 48 h (100 = growth as untreated, 0 = no growth, -100 = all killed). As to conditions: 10 µM unless noted.
In the case of `NNc1nnc2nc(Nc3ccccc3)nc(Nc3ccc(S(N)(=O)=O)cc3)n12`, the growth was 102%. On to `Brc1ccc2[nH]cc(-c3nn4cc(-c5nccs5)nc4s3)c2c1`, for which the growth was 47.5%. Regarding `Nn1c(=O)n(-c2cccc(C(F)(F)F)c2)c(=O)c2cc(-c3ccc(F)cc3F)ccc21`, the growth is -20.6% (active). As for `CN(C)CCNc1ccc2ncc(C#Cc3cncc(C(=O)Nc4ccc(CN5CCN(C)CC5)c(C(F)(F)F)c4)c3)n2n1`, the figure is 87.7%; as for `O=S(=O)(Oc1ccc(-c2cn3ccoc3n2)cc1)C1CCCCC1`, 90%. Regarding `O=C(N/N=C\c1ccc([N+](=O)[O-])cc1)c1ccc2nc(-c3ccc(Br)cc3)[nH]c2c1`, the growth is 21.4%. With `Cc1ccsc1[C@H]1c2[nH]c3ccccc3c2C[C@H]2C(=O)N(CCCCCCC(=O)NO)CC(=O)N12`, the growth was 109%. The value for `Cc1ccc(N2CCN(C3=C(Cl)C(=O)c4ncccc4C3=O)CC2)cc1` was 111%; that for `N#Cc1cccc(-c2cc(-c3ccc4c(c3)OCCO4)[nH]n2)c1` was 28.4%; that for `COc1cc2cc(Oc3ccc(NC(=O)c4cc(C(F)(F)F)cc(C(F)(F)F)c4)cc3)c(C)nc2cc1OCCN1CCOCC1` was 55%. As for `N#C/C(=N\Nc1ccc(F)cc1)C(=O)Nc1cc(-c2ccccc2)nn1-c1ccccc1`, the figure is -4.27% (active); as for `CN(C)CCCOc1ccc(C(=C(c2ccccc2)C2CCCC2)c2ccc(OCCCN(C)C)cc2)cc1`, -82.4% (active); as for `NC(=O)c1ncn2c(=O)n(CCF)nnc12`, 101%. With `CN1CCN(c2ccc(Nc3nc(NCCNS(=O)(=O)c4ccc(Cl)cc4)c4sccc4n3)cc2)CC1`, the growth is 94.2%. As for `COc1cc(-c2nc(-c3ccccc3)[nH]c2-c2ccnc(NCCCNS(=O)(=O)c3ccc(C(F)(F)F)cc3)n2)ccc1Cl`, the figure is 40% and 64.3%. Regarding `CC1(C)CC[C@]23CC[C@]4(C)[C@H](CC[C@@H]5[C@@]6(C)CC[C@H](N)C(C)(C)[C@@H]6CC[C@]54C)[C@H]2[C@H]1OC3`, the growth was 108%.

On to `Clc1ccc2[nH]cc(-c3nn4cc(-c5cccnc5)nc4s3)c2c1`, for which the growth is 109%. On to `NS(=O)(=O)c1ccc(Nc2nc(N/N=C/c3ccc4c(c3)OCO4)nc(Nc3ccccc3)n2)cc1`, for which the growth was 51.1%. Consider `Brc1cc(-c2cc(-c3ccc4c(c3)OCCO4)[nH]n2)cs1`, for which the growth was 48.6%. The value for `CC1=C(C)C(=O)C(Nc2ccc(C)c(C)c2)=C(Br)C1=O` was 91.1%; that for `COC(=O)N1CCN(CCNCc2ccc(NC(=O)c3ccc(C)c(C#Cc4cnc5cccnn45)c3)cc2C(F)(F)F)CC1` was 47.8%; that for `O=C(CCCCCCN1CC(=O)N2[C@@H](c3cccs3)c3[nH]c4ccccc4c3C[C@H]2C1=O)NO` was 87.3%. With `C=C(C)[C@@H]1CC[C@]2(C(=O)N3CCN(C)CC3)CC[C@]3(C)[C@H](CC[C@@H]4[C@@]5(C)CC[C@H](OP(=O)(OCC)OCC)C(C)(C)[C@@H]5CC[C@]43C)[C@@H]12`, the growth was 96.4%.

Regarding `CC(=O)N(O)CCCCCNC(=O)CCC(=O)N(O)CCCCCNC(=O)CCC(=O)N(O)CCCCCN(CCCCCCCCCC[P+](c1ccccc1)(c1ccccc1)c1ccccc1)CCCCCCCCCC[P+](c1ccccc1)(c1ccccc1)c1ccccc1`, the growth was -3.27% (active). For `Cc1[nH]c(C(=O)Nc2ccccc2OCc2cccc(C(=O)NCCN)c2)cc1Cl`, the growth is 68.3%. Take `CCOC(=O)Nc1ccc2c(ccn2C(=O)c2cccc(F)c2)c1`: the growth was -6.19% (active). Consider `O=C(Nc1ccc(N=Cc2c(O)[nH]c3ccccc23)cc1)Nc1ccc(S(=O)(=O)Nc2ncccn2)cc1`, for which the growth is 114%. Regarding `Fc1cccc(Cl)c1/C=N/Nc1nc(N/N=C/c2c(F)cccc2Cl)nc(N2CCCCC2)n1`, the growth was 52.8%.

With `CCc1nnc(NC(=O)c2cc(-c3ccc(Cl)cc3Cl)oc2C)s1`, the growth was 97.4%.

Consider `C/C(=N\NC(=O)Nc1ccccc1)c1nnn(-c2ccc([N+](=O)[O-])cc2)c1C`, for which the growth was 105%. In the case of `C#C[C@]1(O)CC[C@H]2[C@@H]3CC=C4c5sc(Nc6cc(Cl)ccc6OC)nc5CC[C@]4(C)[C@H]3CC[C@@]21C`, the growth is -2.08% (active). With `O=C(O)CC1CCN(c2ccc3nnc(Cl)n3n2)CC1`, the growth was 90.2%. Take `Cc1cc2nc(C(Cl)Cl)nc(-c3ccc(S(=O)(=O)N(C)C)cc3)n2n1`: the growth was 90.9%.

On to `CCOC(=O)c1ccccc1NC1=C(Cl)C(=O)c2nc(C)ccc2C1=O`, for which the growth is 87.4%. As for `Cc1ccc([C@H]2c3[nH]c4ccccc4c3C[C@H]3C(=O)N(CCCCCCC(=O)NO)CC(=O)N23)s1`, the figure is 76%; as for `NC1CC2(CCN(c3cnc(C(=O)Nc4cc(F)cc5cccnc45)cn3)CC2)C1`, 74.3%; as for `O=C(CSc1nc2ccccc2c(=O)n1-c1ccc(Cl)cc1)N/N=C/c1ccc(Oc2ccc(Cl)cc2)cc1`, -42.3% (active). The value for `CCCCSC1=C(Cl)CN(c2ccc(Cl)cc2)C1=O` was 101%. Turning to `CC(=O)/C(N=Nc1ccc2oc(=O)ccc2c1)=C(\C)O`, the growth was 29.8%. For the molecule `CCOC(=O)c1c(NC(=O)c2ccc(C(F)(F)F)cc2)sc2c3c(ccc12)OCN(C)C3`, the growth is 89.1%.
